BAZ2B block = blocks human BAZ2B. Q9UIF8. AlphaScreen BAZ2B-H3K14Ac peptide displacement. Potency, µM (highest dose often 114 µM), usual class: inhibitors. 360,000 compounds, 4.4% hits. AID 504333; also: nearly all actives have a fitted effect of over 60% in size
Target sequence (Q9UIF8 whole entry, looked up): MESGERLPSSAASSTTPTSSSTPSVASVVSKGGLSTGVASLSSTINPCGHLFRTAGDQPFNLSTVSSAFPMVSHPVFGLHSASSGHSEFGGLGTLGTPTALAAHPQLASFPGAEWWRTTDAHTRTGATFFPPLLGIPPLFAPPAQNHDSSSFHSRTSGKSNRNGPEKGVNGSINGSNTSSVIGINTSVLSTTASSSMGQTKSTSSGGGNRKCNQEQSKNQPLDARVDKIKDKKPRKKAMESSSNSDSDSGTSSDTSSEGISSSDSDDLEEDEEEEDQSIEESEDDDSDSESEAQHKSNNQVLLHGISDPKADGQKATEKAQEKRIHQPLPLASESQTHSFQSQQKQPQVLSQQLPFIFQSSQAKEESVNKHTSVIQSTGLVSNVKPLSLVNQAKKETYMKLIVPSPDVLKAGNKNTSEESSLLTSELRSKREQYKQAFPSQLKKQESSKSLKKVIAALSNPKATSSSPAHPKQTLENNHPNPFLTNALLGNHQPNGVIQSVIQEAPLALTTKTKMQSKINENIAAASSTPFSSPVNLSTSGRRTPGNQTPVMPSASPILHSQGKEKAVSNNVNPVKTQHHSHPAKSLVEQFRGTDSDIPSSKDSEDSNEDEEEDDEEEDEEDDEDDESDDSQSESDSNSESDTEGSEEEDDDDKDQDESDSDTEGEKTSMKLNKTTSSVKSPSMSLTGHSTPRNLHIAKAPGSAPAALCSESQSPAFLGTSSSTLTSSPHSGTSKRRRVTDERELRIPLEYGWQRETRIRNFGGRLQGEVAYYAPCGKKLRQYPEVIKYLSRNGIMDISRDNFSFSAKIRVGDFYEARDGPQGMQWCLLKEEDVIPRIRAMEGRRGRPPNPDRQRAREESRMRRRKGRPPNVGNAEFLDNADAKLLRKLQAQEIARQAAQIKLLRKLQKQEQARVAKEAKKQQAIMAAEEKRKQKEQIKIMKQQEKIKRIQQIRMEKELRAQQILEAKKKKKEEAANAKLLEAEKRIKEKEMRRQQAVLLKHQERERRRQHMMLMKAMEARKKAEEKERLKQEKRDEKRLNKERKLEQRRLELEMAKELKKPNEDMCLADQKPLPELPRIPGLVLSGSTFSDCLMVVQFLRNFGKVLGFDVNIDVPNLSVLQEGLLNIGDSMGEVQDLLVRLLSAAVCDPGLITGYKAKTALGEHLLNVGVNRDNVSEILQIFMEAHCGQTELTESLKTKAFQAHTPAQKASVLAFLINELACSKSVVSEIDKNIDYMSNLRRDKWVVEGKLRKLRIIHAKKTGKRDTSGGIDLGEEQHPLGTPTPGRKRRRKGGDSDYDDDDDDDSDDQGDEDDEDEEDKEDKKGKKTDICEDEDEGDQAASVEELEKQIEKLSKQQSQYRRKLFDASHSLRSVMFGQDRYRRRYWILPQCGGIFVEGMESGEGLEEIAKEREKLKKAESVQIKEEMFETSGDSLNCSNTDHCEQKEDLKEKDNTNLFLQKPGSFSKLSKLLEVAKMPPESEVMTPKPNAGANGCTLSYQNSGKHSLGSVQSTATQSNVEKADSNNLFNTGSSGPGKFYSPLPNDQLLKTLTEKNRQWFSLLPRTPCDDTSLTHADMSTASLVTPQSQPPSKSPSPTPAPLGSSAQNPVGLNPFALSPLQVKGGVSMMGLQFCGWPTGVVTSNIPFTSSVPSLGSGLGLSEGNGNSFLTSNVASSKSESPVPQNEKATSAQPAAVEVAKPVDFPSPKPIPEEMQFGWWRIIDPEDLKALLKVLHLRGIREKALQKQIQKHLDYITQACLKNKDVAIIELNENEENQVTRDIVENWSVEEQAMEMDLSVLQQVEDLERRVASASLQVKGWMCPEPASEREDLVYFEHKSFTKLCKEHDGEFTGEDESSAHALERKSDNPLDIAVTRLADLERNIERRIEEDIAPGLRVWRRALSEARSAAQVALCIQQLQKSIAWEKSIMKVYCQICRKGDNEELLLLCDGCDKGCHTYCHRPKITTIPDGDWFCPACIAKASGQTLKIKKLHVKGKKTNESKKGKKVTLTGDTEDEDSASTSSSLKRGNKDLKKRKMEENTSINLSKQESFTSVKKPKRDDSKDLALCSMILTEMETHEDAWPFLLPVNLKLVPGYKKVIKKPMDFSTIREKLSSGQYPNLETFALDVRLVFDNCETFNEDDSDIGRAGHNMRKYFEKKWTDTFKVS
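Inhibition is scored as reduced AlphaScreen emission. The BAZ2B/b-H3(5-23)K14Ac complex (50 nM each) in PBS pH 7.4, 0.01% Tween-20 meets compound (up to 110 uM) for 30 min at RT before bead addition.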
GLS inhibitor = inhibitors of human glutaminase (GLS) | Potency, µM (titrated, usually from 45.5 µM), hits mostly inhibitors | O94925 | 410,000 compounds, 0.21% hits | AID 624170 | GLS enzymatic activity, qHTS titration
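Enzyme dispensed in phosphate buffer (45 mM, pH 8.2, 0.02% Tween-20), compounds pinned in, then 1 mM L-glutamine solution and the glutamate oxidase–HRP–Amplex Red mix added; fluorescence read immediately and again after 30 min at room temperature.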
HP1b chromo inh = inhibitors of HP1-beta chromodomain binding to methylated histone tails. AlphaScreen HP1-beta / biotin-H3K9me3 peptide binding. Potency, µM (top dose mostly 114 µM), hits mostly inhibitors. 390,000 compounds, 0.56% hits. AID 540317; also: nearly all actives have a fitted effect of over 70% in size
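HP1-beta protein (50 nM final) preincubated 30 min at room temperature with biotinylated H3(1-18)K9me3 peptide (50 nM) in PBS pH 7.4, 0.01% Tween-20, then compound added for 30 min. AlphaScreen streptavidin donor/nickel chelate acceptor beads (10 ug/mL final), 30 min dark, luminescence read.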
G9a inh = G9a (human) methyltransferase inhibition | Q96KQ7 | G9a H3K9 monomethylation, AlphaScreen, 2 h | Potency, µM (doses to about 102 µM), actives largely listed as inhibitors | 350,000 compounds, 8.8% hits | AID 504332; also: nearly all actives have a fitted effect of over 75% in size
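Quantitative HTS format: methyltransferase activity on a biotin-tagged H3K9 peptide is measured by AlphaScreen, using a rabbit anti-monomethyl-H3K9 antibody with streptavidin donor and anti-IgG acceptor beads. Final levels are 20 nM enzyme, 500 nM peptide, 20 uM SAM; 2 h RT.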
JMJD2A Tudor inh = inhibitors of human JMJD2A Tudor domain; 390,000 compounds, 4.4% hits; Potency, µM (highest dose often 114 µM), most hits filed as inhibitors; AlphaScreen JMJD2A-Tudor / H3K4me3 peptide binding; also: nearly all actives have a fitted effect of over 50% in size
Numbers stand for hits; i = inactive; ? = inconclusive; nt = not tested or not shown; [ ] = dose if it differs, or a comment. Hits are enriched below; roughly 10% of the tested compounds scored in any of these assays. Calls follow the shape of the dose curve; as a rule, active = well fitted curve in the direction sought with a large enough effect; inconclusive = small, poorly fitted or top-dose-only effect, or another doubt; inactive = no such curve, though single readings can be large; an effect the other way counts as inactive or inconclusive.

SMILES	BAZ2B block	GLS inhibitor	HP1b chromo inh	G9a inh	JMJD2A Tudor inh
Cc1cccn2cc(CNC(=O)c3ccc(Br)o3)nc12	i	i	i	i	i
O=C(O)C1CC(=O)N(c2ccc(F)cc2)C1 (stereo unspecified)	i	i	?	i[12.7 µM]	50µM
CC(C)c1ccc(O)c(NC(=O)c2cccnc2)c1	i	i	i	?	i
COc1ccc(N2C(=O)CC(Nc3ccc(C(=O)O)cc3)C2=O)cc1OC (stereo unspecified)	i	i	i	40µM	i
Nc1ccc2c(c1Br)Cc1ccccc1-2	nt	i	?	nt	?
COc1ccc(CC(=O)Nc2ccccc2C(=O)NCCc2ccccc2)cc1	i	i	i	nt	i
Cc1ccccc1OCc1ccc(-c2nc(C#N)c(N3CCN(c4cccc(Cl)c4)CC3)o2)o1	i	i	i	i	i
CN1CCc2c1nc1ccccc1c2N (tested in a mixture with another compound)	i	i	i	79µM	i
CCOC(=O)c1cnc2nc(C)nn2c1N	i	i	i	28µM	i
CCc1ccc2c(CN3CCN(Cc4ccccc4)CC3)cc(=O)oc2c1	i	i	i	71µM	i
COc1ccc(NC(=O)C(c2cc3c(cc2[N+](=O)[O-])OCO3)N(C)Cc2ccccc2)cc1 (stereo unspecified)	?	i	?	79.4µM	?
CCOc1ccc(C(=O)N2CC(=O)Nc3ccc(F)cc3C2c2ccc(F)cc2)cc1 (stereo unspecified)	i	i	i	i	i
Cc1ccc(N2C(=O)[C@@H]3[C@H](C2=O)[C@H]2C=CC=NN2[C@@H]3C(=O)Nc2ccccc2)cc1	i	i	i	7.08µM	i
O=C(NNc1ccc(C2CCCCC2)cc1)C(O)(c1ccccc1)c1cccs1 (stereo unspecified)	50.1µM	i	i	i[0.501 µM]	i
C=CCn1c(SCC(=O)NCCOC)nc2scc(-c3ccco3)c2c1=O	?	i	i	45µM	79µM
CC1CN(C(=O)c2cc([N+](=O)[O-])cc([N+](=O)[O-])c2)CC(C)O1 (stereo unspecified)	i	i	i	?	i
Brc1cc2[nH]cnc2c2ccccc12	i	i	i	?	i
O=C(CN1CCN(CC(=O)Nc2ccccc2C(F)(F)F)CC1)Nc1ccccc1F	i	i	i	31.6µM	i
CCOc1ccccc1C(=O)Nc1ccc(S(=O)(=O)Nc2cc(OC)nc(OC)n2)cc1	i	i	i	i	i
C=CCNc1nnc(Cc2ccc(C(C)C)cc2)c(=O)[nH]1	?	i	i	i	56.2µM
Cc1ccc(N2C(=O)C(Cl)=C(Nc3c(C)n(C)n(-c4ccccc4)c3=O)C2=O)cc1	i	i	i	5.01µM	i
O=C1OCc2cccc([N+](=O)[O-])c21	i	i	i	i	i
CCOc1ccc(C(=O)NCC(=O)NC(C)CCc2ccccc2)cc1OCC (stereo unspecified)	i	i	i	i	i
COc1ccccc1Cn1c(=S)[nH]c2cc(C(=O)N3CCC(C(N)=O)CC3)ccc2c1=O	i	?	i	79µM	i
CCN(CC)CCCn1c2c(c(SCC(=O)Nc3ccc(C)c(F)c3)nc1=O)CCC2	i	i	i	56.2µM	i
SMILES	BAZ2B block	GLS inhibitor	HP1b chromo inh	G9a inh	JMJD2A Tudor inh
O=C(CN1C(=O)NC2(CCCC2)C1=O)Nc1ccccc1	i	i	i	i	i
CCOc1cc(CN2CCN(S(=O)(=O)Cc3ccccc3)CC2)ccc1OC	i	i	i	i	i
Cc1ccc(N=Nc2ccc3ccccc3c2O)cc1	1.12µM	i	?	2µM	3.16µM
O=C(NNS(=O)(=O)c1ccccc1)c1cccc(F)c1	56.2µM	i	i	i[0.501 µM]	i
O=C(Nc1cccc(F)c1)N1CCC2(CC1)CCN(C(=O)c1ccncc1)CC2	nt	nt	nt	i[12.7 µM]	nt
C=CCn1c(C)cc(C(=O)COC(=O)c2cncc(Br)c2)c1C	?	i	i	3.2µM	?
CC1CCCCN1S(=O)(=O)c1ccc([N+](=O)[O-])cc1 (stereo unspecified)	i	i	i	nt	i
O=C(c1ccc2c(c1)OCO2)c1ccc[nH]1	nt	i	nt	nt	nt
CCCN(CCC)S(=O)(=O)c1ccc(N2CCCC2=O)c([N+](=O)[O-])c1	i	i	i	i	i
CCOC(=O)c1c(-c2ccc(C)c(C)c2)csc1NC(=O)C1CC=CCC1C(=O)O (stereo unspecified)	i	i	i	i	i
O=C(Nc1ccccn1)c1cc(-c2cccnc2)nc2ccc(Br)cc12	i	i	i	i	i
COc1ccc(/C=C/C(=O)N2CCC(c3nc4ccccc4o3)CC2)cc1	i	i	i	i	i
CCOc1ccc(OC(=O)c2cn(-c3ccc(C)cc3)c(=O)c3ccccc23)cc1	i	i	i	i	50µM
O=C(Cn1c(=O)c2cccn2c2ccc(F)cc21)NCCCN1CCN(c2ccccc2F)CC1	i	i	i	45µM	i
Cc1ccc(/C=N/n2c(-c3cccs3)n[nH]c2=S)cc1	i	i	i	0.45µM	50µM
Cc1ccc(NC(=O)C(=O)C2C(=O)Nc3ccccc32)cc1 (stereo unspecified)	i	i	i	?	i
C#CCOCCOCCOCCNc1nc(N2CCN(C(=O)[C@H](CC(N)=O)n3cc(C(N)[C@@H](C)CC)nn3)CC2)nc(N2CCN(C(=O)[C@H](CCC(=O)O)n3cc([C@@H](N)CCCCN)nn3)CC2)n1 (stereo partly specified)	nt	i	i	nt	79µM
O=C1c2ccccc2NC(c2ccc(O)c(O)c2)N1c1ccccc1Cl (stereo unspecified)	39.8µM	i	i	44.7µM	i
O=C(CSc1nnc(COc2ccc(F)cc2)o1)N1CCCCC1	i	i	i	i	i
Cc1ccc(C)c(OCc2nnc(NC(=O)c3ccc4c(c3)OCO4)s2)c1	i	i	i	i[12.7 µM]	i
c1ccc(-c2ccccc2OCCCN2CCOCC2)cc1	18µM	i	?	nt	7.9µM
COc1ccc(C2Nc3ccc(NC(=O)CO)cc3C(=O)N2Cc2cccc(Cl)c2)cc1COc1ccc(NC(C)=O)cc1 (stereo unspecified)	nt	nt	i	nt	56µM
CN1/C(=C\C(=O)c2ccccc2Cl)c2ccccc2CC1(C)C	?	i	i	?	i
CNC(=O)N/N=C(\N)c1ccccn1	?	i	i	10µM	?
O=C1NC(c2cccc([N+](=O)[O-])c2)=CCN1c1ccccc1O	i	i	i	19µM	i
SMILES	BAZ2B block	GLS inhibitor	HP1b chromo inh	G9a inh	JMJD2A Tudor inh
Cc1cc(C)c2sc(N3CCN(C(=O)C4CC4)CC3)nc2c1	i	i	i	i	i
CCN(CC)CCOc1cc2c(nn1)Oc1ccccc1N2C	?	i	i	50.1µM	?
Cc1cccn2cc(-c3c[nH]c4ccccc34)nc12	i	i	i	?	?
Cc1nn(-c2ccccc2Cl)c(Cl)c1/C=N/Nc1cccc(C(=O)O)c1	?	i	i	8.9µM	i
COc1ccc(CCNC(=O)CCS(=O)(=O)c2ccc3c(c2)NC(=O)CS3)cc1OC	i	i	i	i	?
CCCN(Cc1cccs1)C(=O)Nc1ccc(Br)c(C)c1	i	i	i	i	i
C=CCN1C(=O)/C(=C\C=C2\N(C)c3ccccc3C2(C)C)SC1=S	?	i	?	16µM	?
CN(C)S(=O)(=O)N(CC(=O)NCCSc1ccc(Cl)cc1)c1ccccc1	i	i	i	i	i
O=C(COc1ccc([N+](=O)[O-])cc1)NNC(=S)NC(=O)c1ccc(Br)cc1	i	i	?	2.82µM	50.1µM
